Experimental findings from PubChem BioAssay (Tox21) are described below.

A number with no mark means an inactive call. Records with an inconclusive call do not appear. The source made the active and inactive calls. Unless noted, the call rests on the fitted dose curve; in most records, active means well fitted curve in the direction sought with a large enough effect in the repeat runs; inconclusive means weak or mixed curves; inactive means no such curve, though single readings can be large; an effect the other way counts as inactive or inconclusive.

A short description of experiment [1]: qHTS assay to identify small molecule agonists of the hypoxia (HIF-1) signaling pathway - cell viability counter screen (AID 1224844; calls by dose curve; further: nearly all actives have a fitted effect of over 50% in size). In outline:
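Same wells as the HIF-1 reporter screen; ME-180 cells carrying HRE-bla, 17 hr treatment at 37C; CellTiter-Glo luminescence read after 30 min at room temperature.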
(In qHTS, concentration-response curves come from the screen itself.)

A short description of experiment [2]: qHTS assay to identify small molecule agonists of H2AX (AID 1224845; active means well fitted activation curve with a large enough effect in the signal ratio in the repeat runs, not every such curve was filed as active; the % refers to the signal ratio). In outline: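 Wild-type CHO-K1 cells plated overnight, then exposed 3 hr at 37C to compounds at 15 concentrations (0.76% DMSO). Lysed, then HTRF anti-pH2AX(S139)-cryptate/anti-H2AX-d2 detection after 24 hr at room temperature; emissions 665 and 620 nm.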
A short description of experiment [3]: qHTS assay to identify small molecule agonists of H2AX - cell viability counter screen (AID 1224847; calls by dose curve; further: top concentration of the series differs between compounds; nearly all actives have a fitted effect of over 30% in size). In a few lines: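 CHO-K1 wt, 1000 cells/well, o/n 37C; cpds 15 conc, 3 h 37C, 0.76% DMSO; CellTiter-Glo, 30 min RT, luminescence.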
A short description of experiment [4]: A CellTox Green Cytotoxicity Assay to monitor cytotoxicity in HEK293 cells - 0 hour (AID 1224869). Further: nearly all actives have a fitted effect of over 50% in size. In outline:
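Homogeneous no-lysis format: HEK293 cell suspension mixed with CellTox Green reagent, seeded, incubated 5 h at 37 C/5% CO2, then dosed by pintool with compound in DMSO.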

Experiment [5] in a line: qHTS RealTime-Glo MT Cell Viability Assay in HepG2 cells - 40 hour (AID 1224870). Further: nearly all actives have a fitted effect of over 50% in size. In outline:
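HepG2 cells mixed with RealTime-Glo MT reagents (NanoLuc plus cell-permeant prosubstrate) were seeded at 600 cells/well, incubated 5 h at 37 C/5% CO2, then pinned with compounds in DMSO; nonlytic luminescence tracked viability during 40 h treatment.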

Experiment [6] is described as follows: qHTS RealTime-Glo MT Cell Viability Assay in HEK293 cells - 32 hour (AID 1224868). Further: nearly all actives have a fitted effect of over 50% in size. Further: potency means the concentration at half of the fitted maximal effect. On activity change, negative = cytotoxic: top concentration of the series differs between compounds. In a few lines:
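Reads taken at 0, 8, 16, 24, 32 and 40 h from the same wells. HEK293 cells (600/well) carried RealTime-Glo reagents from seeding, with compound added after a 5 h settle at 37 C.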

Experiment [7] in a line: qHTS RealTime-Glo MT Cell Viability Assay in HepG2 cells - 24 hour (AID 1224867). Further: nearly all actives have a fitted effect of over 50% in size. In outline: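 HepG2 suspension premixed with RealTime-Glo reagents is plated at 600 cells per well and left 5 h at 37 C/5% CO2. Compounds in DMSO then go in, and bioluminescence reflecting viable cell number is recorded over 40 h.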
A short description of experiment [8]: qHTS assay to identify small molecule antagonists of the estrogen related receptor (ERR) signaling pathway from Tox21 library (AID 1224848). Further: nearly all actives have a fitted effect of over 50% in size. Further: potency means the concentration at half of the fitted maximal effect. In outline:
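Tox21 10K compounds in DMSO tested for ERR pathway antagonism in NTP's ERR cell line; 18 h, 37 C exposure; ONE-Glo luminescence.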

A short description of experiment [9]: qHTS assay to identify small molecule agonists of the estrogen related receptor (ERR) signaling pathway from Tox21 library (AID 1224849; calls by dose curve; further: nearly all actives have a fitted effect of over 15% in size). The settings on record: ERR reporter cell line, ONE-Glo luciferase, 18 h; at 92.4 µM (top of the series) unless noted. In a few lines:
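Reporter cells (ERR, NTP source) treated with Tox21 10K compounds 18 h, 37 C. Readout: ONE-Glo luminescence, 30 min RT.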

The nature of experiment [10]: qHTS assay to identify small molecule agonists of the hypoxia (HIF-1) signaling pathway (AID 1224846; active means well fitted activation curve with a large enough effect in the signal ratio in the repeat runs, not every such curve was filed as active; the % refers to the signal ratio). In outline:
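In ME-180 cells bearing an HRE-bla construct, 17 h treatment with DMSO-dissolved compounds at 37C was followed by CCF4-AM loading to quantify reporter induction.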
On the % scale 0 is the no-effect control and ±100 the full control effect.

For the compound `C[N+](C)(C)CCOC(=O)CCC(=O)OCC[N+](C)(C)C`, the Potency result in [1], in [2], in [3], in experiment [4] and in [5] was “inactive” in each case.
In the case of `C/C(=C(\CCOP(=O)(O)O)SC(=O)c1ccccc1)N(C=O)Cc1cnc(C)nc1N`, the activity change, negative = cytotoxicity in experiment [1] was -1.24% [at 6.97 µM]; in experiment [3], 0.972% [at 14 µM]. In addition, the activation (H2AX phosphorylation) in experiment [2] is -0.259% [at 14 µM]. Further, the activity change, negative = cytotoxic in [6] was 2.89% [at 6.97 µM]; in [5], -0.476% [at 6.97 µM]. The cytotoxicity in experiment [4] was 0.458% [at 6.97 µM].
For the compound `O=C(O)C1(C(=O)O)CCC1.[NH2-].[NH2-].[Pt+2]`, the Potency result in [1], in [2], in experiment [3], in experiment [7] and in experiment [5] was “inactive” in each case.
For the compound `CCN(CC)CCNC(=O)c1cc(Br)c(N)cc1OC`, the Potency result in experiment [1], in experiment [2], in experiment [3], in [8], in [7] and in experiment [6] was “inactive” each time. Also, the Potency entry in experiment [4] and in experiment [5] was “inactive” in each case. Moreover, the activity change, positive = activation in experiment [9] is 3.9% [at 42.5 µM].
For the compound `CC(C)=CCC/C(C)=C/CC/C(C)=C/CO`, the Potency entry in experiment [1], in experiment [2], in [10], in experiment [7], in experiment [4] and in experiment [5] was “inactive” in each case.
Consider `C=CCOc1ccccc1OCC(O)CNC(C)C` (stereo not given), for which the Potency result in [1], in [2], in experiment [3], in experiment [8], in experiment [7] and in experiment [6] was “inactive” each time. The Potency result in experiment [4] and in [5] was “inactive” throughout. Besides, in experiment [9], the activity change, positive = activation was 4.2% [at 42.5 µM].
With `CC(C)(C)Cl`, the Potency entry in [1], in [2], in experiment [10], in experiment [7], in experiment [4] and in experiment [5] was “inactive” each time.
As for `CC(C)(C)OCC1CO1` (stereo not given), the Potency result in [1], in experiment [2], in experiment [10], in [7], in experiment [4] and in experiment [5] was “inactive” throughout.
As to `CCOC(=O)NCCOc1ccc(Oc2ccccc2)cc1`, the Potency entry in experiment [1], in [2], in [4] and in experiment [5] was “inactive” in each case. Besides, the values for the Potency in experiment [8] and in experiment [6] were 19.3 µM (active) and 21.9 µM (active), respectively. Moreover, the activity change, positive = activation in [9] is -42.2%.
With `O[C@@H](COc1cccc2ncccc12)CN1CCN(C2c3ccccc3[C@@H]3[C@H](c4ccccc42)C3(F)F)CC1` (stereo not given in full), the Potency entry in [1], in experiment [2], in experiment [3] and in [5] was “inactive” each time.
For `Cc1[nH]c(C)c(Cl)c(=O)c1Cl`, the activity change, negative = cytotoxicity in [1] is 12.4% [at 15.8 µM]; in experiment [7], 3.53% [at 15.8 µM]. For the same compound, the activation (H2AX phosphorylation) in experiment [2] was 1.85% [at 31.6 µM]. In addition, the activation in experiment [10] was -0.25% [at 15.8 µM]. The activity change, negative = cytotoxic in [6] is -20.8% [at 15.8 µM]; in [5] it was 1.26% [at 15.8 µM].
Consider `OC(CN1CCC(Cc2ccc(F)cc2)CC1)c1ccc(Cl)cc1` (stereo not given), for which the Potency result in experiment [1], in experiment [2] and in [10] was “inactive” throughout. The Potency in experiment [6] is 10.7 µM (active).
As to `O=C(O)CNCC(=O)O`, the activity change, negative = cytotoxicity in [1] was -0.223% [at 6.97 µM]. In experiment [2], the activation (H2AX phosphorylation) was 4.61% [at 14 µM]. Further, in [10], the activation is 0.217% [at 7.01 µM]. Besides, the figures for the activity change, negative = cytotoxic in experiment [6] and in experiment [5] were -9.97% [at 6.97 µM] and 1.89% [at 6.97 µM], respectively. Further, the cytotoxicity in experiment [4] is -0.535% [at 6.97 µM].
Take `c1ccc(C(O[C@H]2CCCN(CCc3ccc4c(c3)OCO4)C2)c2ccccc2)cc1`: the Potency result in experiment [1], in experiment [2], in experiment [10], in [7], in [4] and in experiment [5] was “inactive” in each case.
As to `COc1cc2nc(N3CCN(C(=O)C4COc5ccccc5O4)CC3)nc(N)c2cc1OC` (stereo not given), the Potency result in [1], in experiment [2], in experiment [3], in experiment [7], in experiment [4] and in experiment [5] was “inactive” in each case.
Regarding `O=C1C(O)=C(O)C(=O)C(O)=C1O`, the Potency entry in experiment [1], in [2], in [3], in [7], in experiment [6] and in experiment [4] was “inactive” throughout. Further, the Potency entry in experiment [5] was “inactive”.
With `CCn1cc(C(=O)O)c(=O)c2cnc(N3CCNCC3)nc21`, the Potency entry in [1], in [2], in experiment [3], in [8], in [6] and in [5] was “inactive” each time. Further, the activity change, positive = activation in experiment [9] is 2.22% [at 42.5 µM].
Turning to `NCC(=O)CCC(=O)O`, the Potency entry in [1], in [2], in experiment [3], in [7], in experiment [6] and in experiment [4] was “inactive” in each case. In addition, in [5], the Potency entry was “inactive”.
For the compound `CCCCc1nc2cccnc2n1Cc1ccc(-c2ccccc2-c2nnn[nH]2)cc1`, the Potency entry in experiment [1], in experiment [2], in [10], in [7], in [4] and in experiment [5] was “inactive” in each case.
Turning to `CCN(CC)CCOC(=O)C(Cc1cccc2ccccc12)CC1CCCO1` (stereo not given), the Potency result in experiment [1], in [2], in experiment [3], in [4] and in experiment [5] was “inactive” throughout.
In the case of `CN1CCN(C(c2ccccc2)c2ccccc2)CC1`, the Potency entry in experiment [1], in [2], in experiment [3], in experiment [6], in experiment [4] and in [5] was “inactive” in each case.
Regarding `COc1cccc(N(C)C(=S)Oc2ccc3c(c2)CCCC3)n1`, the Potency entry in experiment [1], in [2], in [3], in experiment [7], in experiment [6] and in [4] was “inactive” throughout. In addition, the Potency result in [5] was “inactive”.
As for `NC(N)=NCCC[C@H](N)C(=O)O`, the activity change, negative = cytotoxicity in experiment [1] is -0.141% [at 6.97 µM]; in [3] it was 0.155% [at 14 µM]; in experiment [7], 3.74% [at 6.97 µM]. Also, the activation (H2AX phosphorylation) in experiment [2] was -0.995% [at 14 µM]. In addition, in experiment [8], the activity, negative = inhibition was 11% [at 8.39 µM]. The activity change, positive = activation in experiment [9] is 5.81% [at 8.39 µM]. Besides, the activity change, negative = cytotoxic in [6] was 5.15% [at 6.97 µM]; in experiment [5], 2.25% [at 6.97 µM]. For the same compound, the cytotoxicity in [4] is -14.4% [at 6.97 µM].
Take `CCCn1cnc2c1c(=O)n(CCCCC(C)=O)c(=O)n2C`: the Potency result in [1], in [2], in [3], in experiment [8], in experiment [7] and in experiment [6] was “inactive” throughout. For the same compound, the Potency result in experiment [4] and in experiment [5] was “inactive” each time. Also, in experiment [9], the activity change, positive = activation is 0.154% [at 42.5 µM].
As to `CC[N+]1(CC)CCC(=C(c2ccccc2)c2ccccc2)C1C` (stereo not given), the Potency result in experiment [1], in experiment [2], in [10], in experiment [7], in experiment [4] and in experiment [5] was “inactive” each time.
On to `OCc1cc(C(O)CNCCCCCCOCCCCc2ccccc2)ccc1O` (stereo not given), for which the Potency result in [1], in [2] and in experiment [3] was “inactive” each time. The Potency in [8] is 21.1 µM (active); in experiment [6] it was 21.3 µM (active).
